# Experimental data from paper PMC7862700, “An all-to-all approach to the identification of sequence-specific readers for epigenetic DNA modifications on cytosine”.
# Assays:
# Test in all cases: DAPPL (digital affinity profiling via proximity ligation, sequencing); 10 mM Tris-HCl pH 7.5, 50 mM NaCl, 1 mM DTT, 4% glycerol, room temperature, 30 min; GST-TFs on glutathione beads, 16-mer random dsDNA library, 0.1% formaldehyde crosslink after washing; high values mean tight binding
# FEV = target: T1, FEV (Homo sapiens, UniProt Q99581 1-238); details: protein: recombinant; tags: N-terminal GST; dsDNA, one strand shown
# T1 sequence: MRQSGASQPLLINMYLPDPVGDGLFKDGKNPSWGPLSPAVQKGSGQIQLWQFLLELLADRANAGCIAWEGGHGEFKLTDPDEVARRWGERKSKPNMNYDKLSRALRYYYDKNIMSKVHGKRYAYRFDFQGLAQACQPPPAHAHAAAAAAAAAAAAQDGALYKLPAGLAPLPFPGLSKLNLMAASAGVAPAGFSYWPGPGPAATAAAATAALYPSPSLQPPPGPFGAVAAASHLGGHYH
# Summary of the method: (§1)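 Beads coated with glutathione captured GST-fused human transcription factors that had been expressed in yeast, and the factors were then given DNA barcodes and pooled with a tag-only sample. The pools were incubated with 200 nmole of a random double-stranded 16-mer DNA library in Tris/NaCl/DTT/glycerol buffer for 30 min at room temperature, washed, crosslinked with 0.1% formaldehyde and proximity-ligated with BsaI/T4 ligase at 37 °C for 1 h. PCR amplification and Illumina NextSeq500 sequencing came last. Binding signal is each hexamer's read frequency for a factor divided by its frequency for the tag-only sample.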
# ETV5 = ETV5 (Homo sapiens, UniProt P41161 1-510); details: protein: recombinant; tags: N-terminal GST; dsDNA, one strand shown
# Summary of the method: as §1
# HSF1 = HSF1 (Homo sapiens, UniProt Q00613 1-529); details: protein: recombinant; tags: N-terminal GST; chain copies: 3; dsDNA, one strand shown
# Summary of the method: as §1
# SPIC = target: T2, SPIC (Homo sapiens, UniProt Q8N5J4 1-248); details: protein: recombinant; tags: N-terminal GST; dsDNA, one strand shown
# T2 sequence: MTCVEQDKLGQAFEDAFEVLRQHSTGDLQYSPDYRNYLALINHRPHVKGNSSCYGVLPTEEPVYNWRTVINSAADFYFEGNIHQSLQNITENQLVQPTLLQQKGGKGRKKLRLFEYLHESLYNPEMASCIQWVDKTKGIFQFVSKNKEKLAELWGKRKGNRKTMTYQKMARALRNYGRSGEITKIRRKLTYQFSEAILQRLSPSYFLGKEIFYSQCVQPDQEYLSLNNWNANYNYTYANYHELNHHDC
# Summary of the method: as §1
# ELF4 = ELF4 (Homo sapiens, UniProt Q99607 1-663); details: protein: recombinant; tags: N-terminal GST; dsDNA, one strand shown
# Summary of the method: as §1
# ELK4 = target: T3, ELK4 (Homo sapiens, UniProt P28324-2 1-405); details: protein: recombinant; tags: N-terminal GST; dsDNA, one strand shown
# T3 sequence: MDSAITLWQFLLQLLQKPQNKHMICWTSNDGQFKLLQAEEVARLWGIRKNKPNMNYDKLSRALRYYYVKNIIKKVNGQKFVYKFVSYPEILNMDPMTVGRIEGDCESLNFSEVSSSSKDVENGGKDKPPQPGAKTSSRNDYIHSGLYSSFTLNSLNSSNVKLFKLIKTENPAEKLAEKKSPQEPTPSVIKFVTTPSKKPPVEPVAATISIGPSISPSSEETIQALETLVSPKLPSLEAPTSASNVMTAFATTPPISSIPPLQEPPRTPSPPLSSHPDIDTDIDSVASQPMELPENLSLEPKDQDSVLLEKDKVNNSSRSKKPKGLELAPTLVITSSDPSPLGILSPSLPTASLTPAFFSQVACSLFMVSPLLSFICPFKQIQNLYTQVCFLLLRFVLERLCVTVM
# Summary of the method: as §1
# ETV2 = target: T4, ETV2 (Homo sapiens, UniProt O00321 1-342); details: protein: recombinant; tags: N-terminal GST; dsDNA, one strand shown
# T4 sequence: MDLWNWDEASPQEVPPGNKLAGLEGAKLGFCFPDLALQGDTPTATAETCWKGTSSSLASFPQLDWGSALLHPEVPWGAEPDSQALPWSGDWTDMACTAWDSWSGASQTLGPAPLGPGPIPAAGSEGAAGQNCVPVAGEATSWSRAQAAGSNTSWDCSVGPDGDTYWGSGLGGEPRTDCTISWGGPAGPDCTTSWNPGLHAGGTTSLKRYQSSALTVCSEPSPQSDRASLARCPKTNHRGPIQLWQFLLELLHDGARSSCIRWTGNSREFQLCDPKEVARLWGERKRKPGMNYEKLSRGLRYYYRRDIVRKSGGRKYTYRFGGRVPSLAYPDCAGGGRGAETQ
# Summary of the method: as §1
# ELF3 = target: T5, ELF3 (Homo sapiens, UniProt P78545 1-371); details: protein: recombinant; tags: N-terminal GST; dsDNA, one strand shown
# T5 sequence: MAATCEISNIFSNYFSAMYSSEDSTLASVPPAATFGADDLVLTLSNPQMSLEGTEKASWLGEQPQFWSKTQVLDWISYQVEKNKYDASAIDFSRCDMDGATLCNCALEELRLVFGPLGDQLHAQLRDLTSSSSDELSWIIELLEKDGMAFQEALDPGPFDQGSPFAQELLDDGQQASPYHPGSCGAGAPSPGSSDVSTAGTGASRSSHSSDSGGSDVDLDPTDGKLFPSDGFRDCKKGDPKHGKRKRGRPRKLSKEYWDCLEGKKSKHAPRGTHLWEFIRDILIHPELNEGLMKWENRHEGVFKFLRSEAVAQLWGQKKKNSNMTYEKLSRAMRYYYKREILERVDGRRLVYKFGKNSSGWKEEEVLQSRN
# Summary of the method: as §1
# CRX = CRX (Homo sapiens, UniProt O43186 1-299); details: protein: recombinant; tags: N-terminal GST; dsDNA, one strand shown
# Summary of the method: as §1
# ETV1 = ETV1 (Homo sapiens, UniProt P50549 1-477); details: protein: recombinant; tags: N-terminal GST; dsDNA, one strand shown
# Summary of the method: as §1
# ERF = target: T6, ERF (Homo sapiens, UniProt P50548 1-548); details: protein: recombinant; tags: N-terminal GST; dsDNA, one strand shown
# T6 sequence: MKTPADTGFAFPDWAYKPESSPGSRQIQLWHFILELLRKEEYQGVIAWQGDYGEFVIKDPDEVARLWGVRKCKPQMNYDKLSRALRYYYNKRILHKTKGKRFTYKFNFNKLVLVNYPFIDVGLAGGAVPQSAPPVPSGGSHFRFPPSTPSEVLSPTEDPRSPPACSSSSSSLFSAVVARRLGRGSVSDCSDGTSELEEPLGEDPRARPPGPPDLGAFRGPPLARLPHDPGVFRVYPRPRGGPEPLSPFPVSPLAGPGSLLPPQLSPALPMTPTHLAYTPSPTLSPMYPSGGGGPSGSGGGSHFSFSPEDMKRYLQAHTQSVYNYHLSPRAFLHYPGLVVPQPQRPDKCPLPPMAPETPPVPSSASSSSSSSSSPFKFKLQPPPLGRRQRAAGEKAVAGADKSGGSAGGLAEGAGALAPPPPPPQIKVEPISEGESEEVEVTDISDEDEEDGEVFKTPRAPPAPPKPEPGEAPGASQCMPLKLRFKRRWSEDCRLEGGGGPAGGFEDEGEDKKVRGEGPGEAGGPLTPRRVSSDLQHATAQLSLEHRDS
# Summary of the method: as §1
# ETV3L = target: T7, ETV3L (Homo sapiens, UniProt Q6ZN32 1-361); details: protein: recombinant; tags: N-terminal GST; dsDNA, one strand shown
# T7 sequence: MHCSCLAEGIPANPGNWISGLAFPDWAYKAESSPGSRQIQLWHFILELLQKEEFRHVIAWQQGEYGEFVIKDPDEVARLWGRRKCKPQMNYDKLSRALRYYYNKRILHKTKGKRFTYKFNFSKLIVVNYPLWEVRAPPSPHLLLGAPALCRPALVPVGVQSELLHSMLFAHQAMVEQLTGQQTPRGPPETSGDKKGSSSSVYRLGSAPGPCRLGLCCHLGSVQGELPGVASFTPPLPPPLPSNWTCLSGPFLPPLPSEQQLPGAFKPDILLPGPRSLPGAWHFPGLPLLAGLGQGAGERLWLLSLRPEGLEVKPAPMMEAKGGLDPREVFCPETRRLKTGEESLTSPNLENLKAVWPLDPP
# Summary of the method: as §1
# ETS2 = target: T8, ETS2 (Homo sapiens, UniProt P15036 1-469); details: protein: recombinant; tags: N-terminal GST; dsDNA, one strand shown
# T8 sequence: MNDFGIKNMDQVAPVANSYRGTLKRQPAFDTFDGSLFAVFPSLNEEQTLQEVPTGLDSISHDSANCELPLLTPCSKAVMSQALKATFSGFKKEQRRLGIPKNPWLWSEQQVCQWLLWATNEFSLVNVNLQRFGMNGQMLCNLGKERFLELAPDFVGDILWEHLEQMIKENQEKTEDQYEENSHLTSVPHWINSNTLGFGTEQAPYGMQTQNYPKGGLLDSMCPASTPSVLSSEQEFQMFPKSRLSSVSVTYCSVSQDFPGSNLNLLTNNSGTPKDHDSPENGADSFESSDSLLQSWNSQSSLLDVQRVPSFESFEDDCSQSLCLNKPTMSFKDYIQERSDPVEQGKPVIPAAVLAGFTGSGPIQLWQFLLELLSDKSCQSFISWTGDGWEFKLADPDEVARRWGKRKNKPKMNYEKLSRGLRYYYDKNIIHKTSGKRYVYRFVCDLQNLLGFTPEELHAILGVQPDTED
# Summary of the method: as §1
# SPDEF = target: T9, SPDEF (Homo sapiens, UniProt O95238 1-335); details: protein: recombinant; tags: N-terminal GST; dsDNA, one strand shown
# T9 sequence: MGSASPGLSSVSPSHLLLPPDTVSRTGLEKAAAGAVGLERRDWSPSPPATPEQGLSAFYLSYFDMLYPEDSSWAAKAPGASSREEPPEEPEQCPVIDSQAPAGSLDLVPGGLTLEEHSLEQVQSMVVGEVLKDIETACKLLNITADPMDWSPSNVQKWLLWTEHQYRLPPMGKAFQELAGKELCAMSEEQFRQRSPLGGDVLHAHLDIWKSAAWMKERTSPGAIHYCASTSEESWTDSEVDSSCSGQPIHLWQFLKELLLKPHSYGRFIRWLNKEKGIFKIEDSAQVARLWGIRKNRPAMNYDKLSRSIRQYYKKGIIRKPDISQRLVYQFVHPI
# Summary of the method: as §1
# ETV7 = target: T10, ETV7 (Homo sapiens, UniProt Q9Y603 1-341); details: protein: recombinant; tags: N-terminal GST; dsDNA, one strand shown
# T10 sequence: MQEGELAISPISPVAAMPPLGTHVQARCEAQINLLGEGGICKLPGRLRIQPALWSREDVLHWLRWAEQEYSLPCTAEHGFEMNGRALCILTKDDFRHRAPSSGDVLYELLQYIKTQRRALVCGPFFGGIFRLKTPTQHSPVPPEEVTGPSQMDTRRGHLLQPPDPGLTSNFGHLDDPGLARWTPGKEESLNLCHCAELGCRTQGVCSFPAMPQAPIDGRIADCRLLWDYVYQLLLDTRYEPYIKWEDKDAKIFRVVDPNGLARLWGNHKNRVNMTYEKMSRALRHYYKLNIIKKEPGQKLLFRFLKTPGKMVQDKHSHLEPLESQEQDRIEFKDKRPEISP
# Summary of the method: as §1
# ELF5 = target: T11, ELF5 (Homo sapiens, UniProt Q9UKW6-2 1-255); details: protein: recombinant; tags: N-terminal GST; dsDNA, one strand shown
# T11 sequence: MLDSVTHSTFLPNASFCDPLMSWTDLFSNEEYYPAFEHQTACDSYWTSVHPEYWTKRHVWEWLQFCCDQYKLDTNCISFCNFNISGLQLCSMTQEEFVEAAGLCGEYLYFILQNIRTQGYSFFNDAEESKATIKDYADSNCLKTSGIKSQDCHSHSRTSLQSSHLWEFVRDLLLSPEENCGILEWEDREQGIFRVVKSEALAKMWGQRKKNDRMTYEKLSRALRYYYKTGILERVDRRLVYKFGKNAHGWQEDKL
# Summary of the method: as §1
# ETV3 = target: T12, ETV3 (Homo sapiens, UniProt P41162-2 1-143); details: protein: recombinant; tags: N-terminal GST; dsDNA, one strand shown
# T12 sequence: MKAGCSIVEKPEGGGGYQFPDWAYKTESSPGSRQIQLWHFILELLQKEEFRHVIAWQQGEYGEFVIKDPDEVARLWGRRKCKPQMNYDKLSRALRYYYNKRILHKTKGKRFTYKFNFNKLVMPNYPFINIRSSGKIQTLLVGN
# Summary of the method: as §1
# ETV6 = ETV6 (Homo sapiens, UniProt P41212 1-452); details: protein: recombinant; tags: N-terminal GST; dsDNA, one strand shown
# Summary of the method: as §1
# Chain of CRX (O43186 whole entry): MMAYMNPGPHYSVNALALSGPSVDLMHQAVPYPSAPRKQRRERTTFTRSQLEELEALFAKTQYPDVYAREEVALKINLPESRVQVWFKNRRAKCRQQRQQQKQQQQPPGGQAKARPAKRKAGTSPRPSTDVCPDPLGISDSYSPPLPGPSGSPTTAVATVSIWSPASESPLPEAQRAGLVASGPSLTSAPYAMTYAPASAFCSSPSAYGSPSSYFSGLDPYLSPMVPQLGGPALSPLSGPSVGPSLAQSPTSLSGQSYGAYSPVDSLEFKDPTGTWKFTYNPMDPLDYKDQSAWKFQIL
# Chain of ETV1 (P50549 whole entry): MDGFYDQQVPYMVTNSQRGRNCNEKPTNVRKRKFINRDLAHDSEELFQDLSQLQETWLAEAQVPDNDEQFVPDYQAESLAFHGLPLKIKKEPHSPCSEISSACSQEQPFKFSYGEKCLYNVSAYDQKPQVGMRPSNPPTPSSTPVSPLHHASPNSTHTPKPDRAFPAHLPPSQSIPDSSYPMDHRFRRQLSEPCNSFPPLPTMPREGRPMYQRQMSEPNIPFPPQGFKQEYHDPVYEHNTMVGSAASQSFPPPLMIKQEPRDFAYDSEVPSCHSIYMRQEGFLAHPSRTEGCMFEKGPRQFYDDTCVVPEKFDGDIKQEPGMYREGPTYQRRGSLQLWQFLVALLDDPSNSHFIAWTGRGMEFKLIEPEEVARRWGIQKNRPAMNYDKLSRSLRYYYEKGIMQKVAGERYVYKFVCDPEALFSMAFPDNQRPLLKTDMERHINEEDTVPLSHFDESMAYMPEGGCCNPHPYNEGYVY
# Chain of ETV6 (P41212 whole entry): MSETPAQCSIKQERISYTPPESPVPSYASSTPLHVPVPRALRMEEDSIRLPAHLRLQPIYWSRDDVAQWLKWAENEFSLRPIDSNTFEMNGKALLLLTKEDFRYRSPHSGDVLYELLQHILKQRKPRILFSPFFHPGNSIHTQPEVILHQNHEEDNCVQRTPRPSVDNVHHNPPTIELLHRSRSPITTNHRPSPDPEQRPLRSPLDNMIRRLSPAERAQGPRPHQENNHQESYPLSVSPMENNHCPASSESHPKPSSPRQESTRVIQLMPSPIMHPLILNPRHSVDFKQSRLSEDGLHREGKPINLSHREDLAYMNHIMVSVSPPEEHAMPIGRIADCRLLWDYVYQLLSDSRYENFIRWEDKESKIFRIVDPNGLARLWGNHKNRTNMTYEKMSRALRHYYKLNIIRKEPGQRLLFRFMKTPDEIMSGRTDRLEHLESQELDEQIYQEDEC
# Chain of ETV5 (P41161 whole entry): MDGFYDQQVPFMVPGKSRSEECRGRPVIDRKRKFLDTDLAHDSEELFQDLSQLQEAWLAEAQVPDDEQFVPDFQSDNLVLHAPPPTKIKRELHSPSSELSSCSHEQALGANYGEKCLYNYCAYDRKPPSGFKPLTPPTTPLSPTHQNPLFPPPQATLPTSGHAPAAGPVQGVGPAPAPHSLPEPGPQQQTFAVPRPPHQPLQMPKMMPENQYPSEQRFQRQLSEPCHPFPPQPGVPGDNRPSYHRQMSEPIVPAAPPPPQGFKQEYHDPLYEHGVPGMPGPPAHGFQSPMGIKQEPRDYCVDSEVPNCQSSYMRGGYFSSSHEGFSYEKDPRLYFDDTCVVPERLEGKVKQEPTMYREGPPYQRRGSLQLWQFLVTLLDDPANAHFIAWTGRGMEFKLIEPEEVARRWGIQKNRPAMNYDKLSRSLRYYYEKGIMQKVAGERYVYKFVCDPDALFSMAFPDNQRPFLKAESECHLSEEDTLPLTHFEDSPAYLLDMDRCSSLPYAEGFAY
# Chain of HSF1 (Q00613 whole entry): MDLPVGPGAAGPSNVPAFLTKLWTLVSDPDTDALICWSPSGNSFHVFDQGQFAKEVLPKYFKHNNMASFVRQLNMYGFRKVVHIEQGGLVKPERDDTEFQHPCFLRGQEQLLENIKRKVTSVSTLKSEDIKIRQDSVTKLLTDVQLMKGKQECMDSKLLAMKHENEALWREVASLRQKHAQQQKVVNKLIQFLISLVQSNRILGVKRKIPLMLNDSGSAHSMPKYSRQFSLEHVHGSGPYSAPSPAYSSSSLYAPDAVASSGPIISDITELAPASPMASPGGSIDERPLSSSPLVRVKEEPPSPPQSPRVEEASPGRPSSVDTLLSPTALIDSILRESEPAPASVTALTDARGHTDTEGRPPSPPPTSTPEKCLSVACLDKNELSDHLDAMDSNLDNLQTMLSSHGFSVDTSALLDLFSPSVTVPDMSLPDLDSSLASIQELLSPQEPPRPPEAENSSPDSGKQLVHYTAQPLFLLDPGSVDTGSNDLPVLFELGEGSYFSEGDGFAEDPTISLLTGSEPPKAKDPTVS
# Chain of ELF4 (Q99607 whole entry): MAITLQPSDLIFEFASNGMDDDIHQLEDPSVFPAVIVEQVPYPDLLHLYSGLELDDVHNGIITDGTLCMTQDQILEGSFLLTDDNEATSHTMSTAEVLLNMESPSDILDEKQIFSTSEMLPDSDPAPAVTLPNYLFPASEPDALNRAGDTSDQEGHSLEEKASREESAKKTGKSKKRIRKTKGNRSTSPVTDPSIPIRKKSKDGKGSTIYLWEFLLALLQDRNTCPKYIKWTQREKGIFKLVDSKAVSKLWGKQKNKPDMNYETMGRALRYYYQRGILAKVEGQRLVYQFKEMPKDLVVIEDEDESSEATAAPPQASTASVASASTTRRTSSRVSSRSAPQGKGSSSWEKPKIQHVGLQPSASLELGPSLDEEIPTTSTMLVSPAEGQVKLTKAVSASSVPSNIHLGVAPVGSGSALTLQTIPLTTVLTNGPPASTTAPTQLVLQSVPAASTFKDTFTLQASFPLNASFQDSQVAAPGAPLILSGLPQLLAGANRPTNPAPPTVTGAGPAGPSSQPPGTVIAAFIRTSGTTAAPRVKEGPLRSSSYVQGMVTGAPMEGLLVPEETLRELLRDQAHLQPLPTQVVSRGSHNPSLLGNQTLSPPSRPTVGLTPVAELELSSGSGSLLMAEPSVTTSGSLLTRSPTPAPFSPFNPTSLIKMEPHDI
sequence,measurement,setting,value
TACTCT,binding signal,FEV,"1.33 fold enrichment (6-mer frequency, TF over GST control)"
same,binding signal,ETV5,"1.45 fold enrichment (6-mer frequency, TF over GST control)"
same,binding signal,HSF1,"1.37 fold enrichment (6-mer frequency, TF over GST control)"
same,binding signal,SPIC,"1.28 fold enrichment (6-mer frequency, TF over GST control)"
same,binding signal,ELF4,"1.42 fold enrichment (6-mer frequency, TF over GST control)"
same,binding signal,ELK4,"1.44 fold enrichment (6-mer frequency, TF over GST control)"
same,binding signal,ETV2,"1.43 fold enrichment (6-mer frequency, TF over GST control)"
same,binding signal,ELF3,"1.49 fold enrichment (6-mer frequency, TF over GST control)"
same,binding signal,CRX,"1.6 fold enrichment (6-mer frequency, TF over GST control)"
same,binding signal,ETV1,"1.47 fold enrichment (6-mer frequency, TF over GST control)"
same,binding signal,ERF,"1.46 fold enrichment (6-mer frequency, TF over GST control)"
same,binding signal,ETV3L,"1.37 fold enrichment (6-mer frequency, TF over GST control)"
same,binding signal,ETS2,"1.3 fold enrichment (6-mer frequency, TF over GST control)"
same,binding signal,SPDEF,"1.39 fold enrichment (6-mer frequency, TF over GST control)"
same,binding signal,ETV7,"1.33 fold enrichment (6-mer frequency, TF over GST control)"
same,binding signal,ELF5,"1.38 fold enrichment (6-mer frequency, TF over GST control)"
same,binding signal,ETV3,"1.39 fold enrichment (6-mer frequency, TF over GST control)"
same,binding signal,ETV6,"1.39 fold enrichment (6-mer frequency, TF over GST control)"
